Assay results taken from paper PMC5540273 (PLoS ONE, 2017).

Columns and labels:
Settings in all cases: concentration: 1 μM, replicates: in singlicate; n = 1
RIOK1 = tested on: RIOK1
RIOK2 = tested on: RIOK2
RIOK3 = tested on: RIOK3
RIPK1 = tested on: RIPK1
RIPK2 = tested on: RIPK2
RIPK4 = tested on: RIPK4
RIPK5 = tested on: RIPK5
ROCK1 = tested on: ROCK1
ROCK2 = tested on: ROCK2
ROS1 = tested on: ROS1
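Further: KINOMEscan kinase panel screen.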

Row | Compound | %Inh (RIOK1) [%] | %Inh (RIOK2) [%] | %Inh (RIOK3) [%] | %Inh (RIPK1) [%] | %Inh (RIPK2) [%] | %Inh (RIPK4) [%] | %Inh (RIPK5) [%] | %Inh (ROCK1) [%] | %Inh (ROCK2) [%] | %Inh (ROS1) [%]
1 | COc1cccc(CC(=O)N2CCc3cc(-c4cn(C)c5ncnc(N)c45)ccc32)c1 [GSK2608899] | 20 | 20 | 17 | 100 | 35 | 0 | 58 | 23 | 5 | 9
2 | Cl.Cl.NC(CNC(=O)c1cc(Br)c(-c2ccnc3[nH]ccc23)s1)c1ccccc1 (stereo not drawn) [GSK1322949] | 100 | 88 | 98 | 21 | 0 | 34 | 18 | 99.6 | 99.9 | 51
3 | CC(C)c1nc(-c2cccc(NS(=O)(=O)c3c(F)cccc3F)c2)c(-c2ccnc(Nc3ccc(N4CCOCC4)nc3)n2)s1.Cl [GSK1723980] | 25 | 0 | 2 | 0 | 97.7 | 2 | 81 | 6 | 0 | 0
4 | Cn1cc(-c2ccc3c(c2)CCN3C(=O)Cc2cc(F)cc(F)c2F)c2c(N)ncnc21 [GSK2634140] | 39 | 15 | 13 | 99.7 | 0 | 0 | 54 | 36 | 30 | 34
5 | CCNc1nccc(-c2c(-c3ccc(F)cc3)ncn2C2CCN(C)CC2)n1 | 10 | 0 | 29 | 8 | 36 | 0 | 0 | 0 | 0 | 0
6 | CN1CCN(Cc2ccc(NC(=O)Nc3ccc(N(C)c4ccnc(Nc5ccc(CS(C)(=O)=O)cc5)n4)cc3)cc2)CC1.Cl [GW827654] | 94.1 | 100 | 93.4 | 40 | 34 | 72 | 94.9 | 94.6 | 99.2 | 40
7 | COc1cccc2c(-c3ccncc3)c(-c3ccc(F)cc3)nn12 [GW468513] | 32 | 13 | 26 | 0 | 56 | 8 | 0 | 0 | 28 | 0
8 | COc1ccc(C)c(Nc2ccnc(Nc3ccc(-c4cnc[nH]4)cc3)n2)c1.Cl [GW784041] | 36 | 6 | 34 | 13 | 100 | 0 | 0 | 0 | 0 | 3
9 | Cl.O=C(Nc1ccc(Oc2ccc3[nH]c(NC(=O)c4ccco4)nc3c2)cc1)Nc1cc(C(F)(F)F)ccc1F [GW683134] | 1 | 7 | 0 | 86 | 43 | 6 | 0 | 78 | 23 | 3
